SMILES strings stand for the structures. Results filed as inconclusive are left out. Calls of active or inactive are those of the source. Unless noted, the call rests on the fitted dose curve.

The results in this text go back to PubChem BioAssay (Tox21).

Assay [1] is described as follows: Nuclear factor erythroid 2-related factor 2/antioxidant responsive element (Nrf2/ARE) small molecule agonists: qHTS cell viability counter screen in human keratinocytes (AID 1919968; active means well fitted curve in the direction sought with a large enough effect in the repeat runs; an effect the other way counts as inactive or inconclusive; further: nearly all actives have a fitted effect of over 55% in size; further: potency means the concentration at half of the fitted maximal effect). The gist of the method:
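Measured as CellTiter-Fluor fluorescence, this readout tracks cytotoxicity in the same wells as the ARE-luciferase screen. HaCaT reporter cells (1,500/well) received compounds after a 5 h pre-incubation and were exposed for 23 h.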
In general terms: Quantitative high-throughput screening tests each substance at several concentrations.

A short description of assay [2]: Nuclear factor erythroid 2-related factor 2/antioxidant responsive element (Nrf2/ARE) small molecule agonists: luciferase reporter gene qHTS assay in human keratinocytes (AID 1919969). Further: nearly all actives have a fitted effect of over 35% in size. Further: potency means the concentration at half of the fitted maximal effect.
Assay [3] addresses Gonadotropin-releasing hormone receptor (Homo sapiens) (UniProt P30968). As to the kind of experiment: Human gonadotropin-releasing hormone receptor (GnRHR) small molecule agonists, calcium flux assay in GnRHR-HEK293 cells (AID 1920063). Further: nearly all actives have a fitted effect of over 35% in size. Summed up:
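Fluorescence kinetics (480 nm excitation, 540 nm emission; 3 min, 1 s steps) report calcium mobilisation in human GnRHR-HEK293 cells in agonist mode. Dye incubation: 1 h, 37 C.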

The target in assay [4] is KiSS-1 receptor (Homo sapiens) (UniProt Q969F8). The assay can be described thus: Human kisspeptin (KISS1R) small molecule agonists, calcium flux assay in KISS1R-HEK293 cells (AID 1920064; active means well fitted curve in the direction sought with a large enough effect in the repeat runs; an effect the other way counts as inactive or inconclusive). Summed up:
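Measures KISS1R agonism through calcium-sensitive dye fluorescence in stably transfected HEK293 cells, read for 3 min after pin-tool compound delivery; 15-point titrations in triplicate.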
Background: Calcium assays in cells follow changes in intracellular calcium, usually with a dye or a luminescent sensor.

A short description of assay [5]: G protein-coupled receptor (GPCR) small molecule agonists, calcium flux assay: HEK293 wild type cell line counter screen (AID 1920065). The gist of the method:
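Readout: fluorescence at 480 nm excitation/540 nm emission, sampled at 1 s intervals for 3 min. Cells had been cultured 18 h, then dye-loaded 1 h at 37 C before compound or ATP addition.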

Assay [6] in a line: p53 small molecule agonists, cell-based qHTS assay with human liver microsomes (AID 1963577). The gist of the method: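 p53RE-bla reporter cells were pre-incubated 5 h at 37 C, then treated with compounds plus human liver microsomes (0.5 mg/mL final) and NADPH (0.5 mg/mL final) for 16 h at 37 C. Beta-lactamase activity was read by LiveBLAzer fluorescence after 2 h at room temperature.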

A short description of assay [7]: p53 small molecule agonists, cell-based qHTS assay with rat liver microsomes (AID 1963578). Summed up:
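p53RE-bla cells were exposed to compounds together with rat liver microsomes (0.5 mg/mL final) and NADPH (0.5 mg/mL final) for 16 h at 37 C, then read by LiveBLAzer beta-lactamase fluorescence after 2 h at room temperature.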

The nature of assay [8]: p53 small molecule agonists, cell-based qHTS assay with human liver microsomes: qHTS cell viability counter screen (AID 1963579). Further: nearly all actives have a fitted effect of over 45% in size. Summed up:
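p53RE-bla cells (4,000/well) were pre-incubated 5 h at 37 C, then given compounds in DMSO plus human liver microsomes (0.5 mg/mL final) and NADPH (0.5 mg/mL final) for 16 h at 37 C. Viability was read by CellTiter-Glo luminescence.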

Assay [9] is described as follows: p53 small molecule agonists, cell-based qHTS assay with rat liver microsomes: qHTS cell viability counter screen (AID 1963580). Further: nearly all actives have a fitted effect of over 45% in size. The gist of the method:
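Viability is assessed in parallel with the p53 reporter read: HCT-116 p53RE-bla cells receive compounds plus rat microsomes and NADPH (0.5 mg/mL final apiece), incubate 16 h at 37 C, and then CellTiter-Glo luminescence is recorded.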

The nature of assay [10]: p53 small molecule agonists, cell-based qHTS assay (AID 1963582; active means well fitted activation curve with a large enough effect in the signal ratio in the repeat runs, not every such curve was filed as active; the % refers to the signal ratio). The gist of the method:
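Compounds are pin-transferred in DMSO onto p53RE-bla cells and incubated 16 h at 37 C. The B/G FRET beta-lactamase substrate is then applied for 2 h at RT and fluorescence recorded.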

Assay [11] deals with 5-hydroxytryptamine receptor 2A (Homo sapiens) (UniProt P28223). As to the kind of experiment: 5-hydroxytryptamine receptor 2A (HTR2A) small molecule agonists, cell-based qHTS assay (AID 1963587). Further: nearly all actives have a fitted effect of over 30% in size. Summed up: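 CHO cells stably expressing human HTR2A, plated 18 h, loaded with calcium dye 1 h at 37 C. Agonist mode: compounds added and intracellular calcium fluorescence recorded kinetically for 2 min at 1 sec intervals.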
Sequence of 5-hydroxytryptamine receptor 2A (Homo sapiens) (P28223 whole entry, looked up): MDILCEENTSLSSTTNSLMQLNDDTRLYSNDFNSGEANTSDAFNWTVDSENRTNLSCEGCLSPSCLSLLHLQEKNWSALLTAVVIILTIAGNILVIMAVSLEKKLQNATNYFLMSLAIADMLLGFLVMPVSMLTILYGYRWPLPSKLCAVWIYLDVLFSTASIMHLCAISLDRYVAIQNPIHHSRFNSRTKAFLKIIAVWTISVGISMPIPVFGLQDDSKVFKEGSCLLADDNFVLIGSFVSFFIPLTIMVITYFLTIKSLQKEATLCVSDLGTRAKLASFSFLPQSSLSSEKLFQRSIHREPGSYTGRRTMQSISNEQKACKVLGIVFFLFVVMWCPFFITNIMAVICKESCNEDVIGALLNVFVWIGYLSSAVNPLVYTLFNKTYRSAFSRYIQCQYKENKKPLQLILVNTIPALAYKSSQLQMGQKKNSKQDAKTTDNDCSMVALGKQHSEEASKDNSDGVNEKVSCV

Assay [12] addresses Muscarinic acetylcholine receptor M1 (Homo sapiens) (UniProt P11229). The assay can be described thus: Cholinergic receptor muscarinic 1 (CHRM1) small molecule antagonists, cell-based qHTS assay (AID 1963588). Further: nearly all actives have a fitted effect of over 40% in size. Summed up: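 CHRM1-CHO calcium-flux assay, antagonist mode. Cells were seeded 18 h, dye-loaded 1 h at 37 C and given compound for 5 min at RT, then acetylcholine was added at 50nM. FDSS fluorescence was read 3 min; 15 concentrations, three runs.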

For assay [13] the target is unchanged. As to the kind of experiment: Cholinergic receptor muscarinic 1 (CHRM1) small molecule agonists, cell-based qHTS assay (AID 1963589). Further: nearly all actives have a fitted effect of over 35% in size. The gist of the method:
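Each compound was tested at 15 concentrations across three independent runs on dye-loaded CHO cells stably expressing human CHRM1, reading intracellular calcium fluorescence kinetically at 1 sec intervals.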

Assay [14] is described as follows: cAMP Responsive Elements (CRE) small molecule agonists, cell-based qHTS assay (AID 1963590). The gist of the method:
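Cell line: CRE-bla HEK 293T; medium DMEM/10% dialyzed FBS/0.1 mM NEAA/1 mM pyruvate/25 mM HEPES; 3 h compound exposure; beta-lactamase FRET readout after 2 h substrate loading at RT.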

A short description of assay [15]: cAMP Responsive Elements (CRE) small molecule antagonists, cell-based qHTS assay (AID 1963591; active means well fitted inhibition curve with a large enough effect in the signal ratio in the repeat runs, not every such curve was filed as active; the % refers to the signal ratio). Summed up: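 Inhibition of NKH477-driven (0.25 uM final) CRE-beta-lactamase signal in HEK293T cells, 3 h compound exposure at 37 °C, detected by FRET substrate fluorescence.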
Assay [16] deals with Beta-2 adrenergic receptor (Homo sapiens) (UniProt P07550). As to the kind of experiment: Adrenergic beta2 receptor (ADRB2) small molecule antagonists, cell-based qHTS assay (AID 1963592). Further: series mostly up to about 92 µM; nearly all actives have a fitted effect of over 50% in size. The gist of the method: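 Cells (CHO, stable ADRB2 overexpression) incubated 18-20hr at 37C; compounds added from DMSO; agonist mix (1nM isoproterenol, 100uM IBMX, 25uM Ro-20-1724) added; 0.5hr RT; d2-cAMP and anti-cAMP-cryptate added; 1hr RT; 665/615 nm read.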
Sequence of Beta-2 adrenergic receptor (Homo sapiens) (P07550 whole entry, looked up): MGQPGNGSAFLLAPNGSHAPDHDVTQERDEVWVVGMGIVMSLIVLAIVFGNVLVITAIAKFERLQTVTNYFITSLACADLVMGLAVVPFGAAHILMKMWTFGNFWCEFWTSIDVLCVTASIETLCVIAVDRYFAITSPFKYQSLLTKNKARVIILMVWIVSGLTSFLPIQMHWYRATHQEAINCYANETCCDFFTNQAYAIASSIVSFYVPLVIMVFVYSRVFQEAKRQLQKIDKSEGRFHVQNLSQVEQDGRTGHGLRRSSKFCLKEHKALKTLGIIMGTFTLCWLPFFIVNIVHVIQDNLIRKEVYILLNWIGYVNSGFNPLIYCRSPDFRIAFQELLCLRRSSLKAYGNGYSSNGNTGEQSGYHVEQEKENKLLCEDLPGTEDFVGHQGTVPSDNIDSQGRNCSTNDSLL

Assay [17] has the same target. As to the kind of experiment: Adrenergic beta2 receptor (ADRB2) small molecule agonists, cell-based qHTS assay (AID 1963593).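 Further: CHO cells stably overexpressing human ADRB2.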 The gist of the method: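 CHO cells stably over-expressing ADRB2 were plated overnight at 37C, then dosed with compounds plus a stimulation mix containing 100uM IBMX and 25uM Ro-20-1724 for 0.5hr at room temperature. cAMP was measured by HTRF competition, 1hr.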

The target in assay [18] is D(2) dopamine receptor (Homo sapiens) (UniProt P14416). The assay can be described thus: Dopamine D2 receptor (DRD2) small molecule agonists, cell-based qHTS assay (AID 1963594). Further: nearly all actives have a fitted effect of over 35% in size. The gist of the method:
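HEK293 cells stably expressing human DRD2, pre-treated with PDE inhibitor Ro20-1724 (0.1 mM final) and compound 10 min at room temperature, then stimulated with NKH477 (200nM […]) for 30 min. cAMP read by HTRF (665/620 nm).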

For assay [19] the target is unchanged. The assay can be described thus: Dopamine D2 receptor (DRD2) small molecule antagonists, cell-based qHTS assay (AID 1963595; active means well fitted inhibition curve with a large enough effect in the signal ratio in the repeat runs, with a control signal flat; the % refers to the signal ratio; further: potency means the concentration at half of the fitted maximal effect). Summed up:
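Cells were plated and grown for 24 h at 37 °C. Ro20-1724 (0.1 mM final) went in first, then compound for 10 min. NKH477 (200 nM) with quinpirole (12 nM) followed for 30 min at RT, then HTRF detection reagents for 1 h.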

Sequence of Gonadotropin-releasing hormone receptor (Homo sapiens) (P30968 whole entry, looked up): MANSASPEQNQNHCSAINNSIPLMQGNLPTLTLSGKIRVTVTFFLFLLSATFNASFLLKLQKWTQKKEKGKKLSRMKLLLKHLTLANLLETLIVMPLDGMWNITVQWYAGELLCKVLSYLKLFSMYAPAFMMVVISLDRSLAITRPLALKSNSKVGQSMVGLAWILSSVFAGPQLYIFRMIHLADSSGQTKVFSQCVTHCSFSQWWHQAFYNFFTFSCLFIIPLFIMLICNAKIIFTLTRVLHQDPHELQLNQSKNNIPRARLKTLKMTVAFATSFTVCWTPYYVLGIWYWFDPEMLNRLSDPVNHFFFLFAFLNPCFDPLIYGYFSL
Sequence of D(2) dopamine receptor (Homo sapiens) (P14416 whole entry, looked up): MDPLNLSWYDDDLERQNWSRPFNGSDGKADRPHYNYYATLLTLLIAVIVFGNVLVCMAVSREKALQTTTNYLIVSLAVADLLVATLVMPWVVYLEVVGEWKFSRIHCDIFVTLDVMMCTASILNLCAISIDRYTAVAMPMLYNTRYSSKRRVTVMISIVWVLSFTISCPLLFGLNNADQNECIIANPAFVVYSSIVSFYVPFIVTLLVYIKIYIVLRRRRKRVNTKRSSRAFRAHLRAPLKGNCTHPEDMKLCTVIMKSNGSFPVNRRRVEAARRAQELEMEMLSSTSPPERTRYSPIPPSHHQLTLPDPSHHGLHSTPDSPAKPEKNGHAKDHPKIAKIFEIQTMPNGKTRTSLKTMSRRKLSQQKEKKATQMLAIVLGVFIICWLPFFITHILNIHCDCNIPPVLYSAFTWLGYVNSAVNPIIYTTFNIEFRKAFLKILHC
Sequence of Muscarinic acetylcholine receptor M1 (Homo sapiens) (P11229 whole entry, looked up): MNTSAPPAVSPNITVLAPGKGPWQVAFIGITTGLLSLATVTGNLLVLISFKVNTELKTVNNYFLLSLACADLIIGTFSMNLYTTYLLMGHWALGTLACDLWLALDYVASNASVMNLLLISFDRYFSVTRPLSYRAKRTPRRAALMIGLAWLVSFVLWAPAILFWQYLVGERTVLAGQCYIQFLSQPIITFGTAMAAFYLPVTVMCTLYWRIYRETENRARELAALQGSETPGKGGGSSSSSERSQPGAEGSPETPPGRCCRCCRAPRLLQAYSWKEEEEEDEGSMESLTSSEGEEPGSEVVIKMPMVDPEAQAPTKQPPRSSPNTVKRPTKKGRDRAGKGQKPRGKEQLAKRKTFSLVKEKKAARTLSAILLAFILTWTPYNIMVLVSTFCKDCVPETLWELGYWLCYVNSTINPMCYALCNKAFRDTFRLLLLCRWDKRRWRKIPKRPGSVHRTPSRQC
Sequence of KiSS-1 receptor (Homo sapiens) (Q969F8 whole entry, looked up): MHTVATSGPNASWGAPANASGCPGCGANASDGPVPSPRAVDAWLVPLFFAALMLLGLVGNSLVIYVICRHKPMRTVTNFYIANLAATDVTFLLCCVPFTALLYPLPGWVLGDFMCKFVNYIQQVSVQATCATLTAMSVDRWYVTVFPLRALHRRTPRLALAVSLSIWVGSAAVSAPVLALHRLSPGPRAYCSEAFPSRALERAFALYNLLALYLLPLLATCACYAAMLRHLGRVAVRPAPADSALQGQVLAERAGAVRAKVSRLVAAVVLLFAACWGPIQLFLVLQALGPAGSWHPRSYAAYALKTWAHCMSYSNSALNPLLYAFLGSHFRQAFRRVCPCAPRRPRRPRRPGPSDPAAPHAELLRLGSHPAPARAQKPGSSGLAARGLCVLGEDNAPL

`COC(=O)CCCCC(=O)O`: the Potency result in [1], in assay [2], in assay [3], in assay [4], in assay [5] and in assay [6] was “inactive” throughout. The Potency result in assay [7], in [8], in assay [9], in [10], in assay [11] and in assay [12] was “inactive” in each case. For the same molecule, the Potency result in [13], in [14], in assay [15], in [16], in [17] and in assay [18] was “inactive” each time. Besides, in [19], the Potency entry is “inactive”.

Regarding `C=CC(=O)OCCOC(=O)C=C`, the Potency entry in assay [1], in assay [3], in assay [4], in [5], in assay [6] and in [7] was “inactive” throughout. Further, the Potency entry in [8], in assay [9], in [10], in assay [11], in assay [12] and in assay [13] was “inactive” each time. For the same molecule, the Potency entry in assay [14], in [15], in [17], in [18] and in [19] was “inactive” each time. In addition, the Potency in assay [2] is 68.6 µM (active).

Regarding `Clc1ccc(C(c2ccccc2Cl)C(Cl)Cl)cc1` (stereo unspecified), in assay [1], the Potency was 61.1 µM (active). For the same molecule, the Potency entry in assay [2], in assay [3], in [4], in assay [5], in assay [6] and in assay [7] was “inactive” each time. Besides, the Potency result in [8], in assay [9], in assay [10], in [15], in assay [16] and in assay [17] was “inactive” throughout. Besides, in assay [18], the Potency entry was “inactive”.

In the case of `O=C(O)c1cc(C(=O)O)cc([N+](=O)[O-])c1`, the Potency entry in assay [1], in assay [2], in [3], in assay [4], in [5] and in [6] was “inactive” in each case. The Potency entry in [7], in assay [8], in assay [9], in [10], in assay [11] and in [12] was “inactive” each time. Also, the Potency result in [13], in assay [14], in assay [15], in [16], in assay [17] and in assay [18] was “inactive” in each case. Moreover, the Potency entry in [19] is “inactive”.

As to `NC(=O)Nc1ccc(Cl)cc1`, the Potency result in assay [1], in assay [2], in [3], in assay [4], in [5] and in assay [6] was “inactive” each time. The Potency entry in assay [7], in assay [8], in assay [9], in [10], in [11] and in assay [12] was “inactive” throughout. In addition, the Potency result in assay [15], in assay [16] and in assay [18] was “inactive” throughout.

Turning to `FC(F)(F)c1ccccc1Cl`, the Potency result in [1], in [2], in assay [3], in [4], in assay [5] and in assay [6] was “inactive” throughout. Besides, the Potency result in [7], in [8], in [9], in assay [11], in assay [12] and in assay [13] was “inactive” in each case. For the same molecule, the Potency result in assay [14], in assay [15], in assay [16], in assay [17], in [18] and in assay [19] was “inactive” in each case.

`Clc1ccccc1C(c1ccccc1)(c1ccccc1)n1ccnc1`: the Potency in assay [1] was 30.6 µM (active); in assay [19] it was 61.1 µM (active). Further, the Potency entry in [2], in [3], in [4], in assay [5], in assay [6] and in [7] was “inactive” throughout. Besides, the Potency entry in [8], in assay [9], in [10], in [16] and in assay [17] was “inactive” in each case.
